A selection: hits, their analogues and other compounds. The true share with any hit is near 11%.
HP1b chromo inh: inhibitors of HP1-beta chromodomain binding to methylated histone tails | P83916 | AlphaScreen HP1-beta / biotin-H3K9me3 peptide binding | Potency, µM (top dose mostly 114 µM), most hits filed as inhibitors | 390,000 tested, 0.56% active | AID 540317; further: nearly all actives have a fitted effect of over 70% in size
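Compound inhibition of the preformed complex between 50 nM HP1-beta and 50 nM biotinylated H3K9me3 peptide was read by AlphaScreen. Buffer was PBS pH 7.4 with 0.01% Tween-20. Incubations ran 30 min at room temperature, with 10 ug/mL donor/acceptor beads.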
BAZ2B inh: BAZ2B (human) inhibition; Q9UIF8; Potency, µM (highest dose often 114 µM), usual class: inhibitors; 360,000 tested, 4.4% active; AlphaScreen BAZ2B-H3K14Ac peptide displacement; further: nearly all actives have a fitted effect of over 60% in size
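Inhibition is scored as reduced AlphaScreen emission. The BAZ2B/b-H3(5-23)K14Ac complex (50 nM each) in PBS pH 7.4, 0.01% Tween-20 meets compound (up to 110 uM) for 30 min at RT before bead addition.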
JMJD2A Tudor inh: inhibitors of human JMJD2A Tudor domain. O75164. Potency, µM (highest dose often 114 µM), most hits filed as inhibitors. 390,000 tested, 4.4% active. AlphaScreen JMJD2A-Tudor / H3K4me3 peptide binding. AID 504339; further: nearly all actives have a fitted effect of over 50% in size
L3MBTL1 inh: blocks human L3MBTL1; Q9Y468; AlphaScreen L3MBTL1–H3K9me1 peptide binding; Potency, µM (doses to about 57.1 µM), actives largely listed as inhibitors; 230,000 tested, 0.66% active; AID 485360; further: nearly all actives have a fitted effect of over 60% in size
Target sequence (Q9Y468 whole entry, looked up): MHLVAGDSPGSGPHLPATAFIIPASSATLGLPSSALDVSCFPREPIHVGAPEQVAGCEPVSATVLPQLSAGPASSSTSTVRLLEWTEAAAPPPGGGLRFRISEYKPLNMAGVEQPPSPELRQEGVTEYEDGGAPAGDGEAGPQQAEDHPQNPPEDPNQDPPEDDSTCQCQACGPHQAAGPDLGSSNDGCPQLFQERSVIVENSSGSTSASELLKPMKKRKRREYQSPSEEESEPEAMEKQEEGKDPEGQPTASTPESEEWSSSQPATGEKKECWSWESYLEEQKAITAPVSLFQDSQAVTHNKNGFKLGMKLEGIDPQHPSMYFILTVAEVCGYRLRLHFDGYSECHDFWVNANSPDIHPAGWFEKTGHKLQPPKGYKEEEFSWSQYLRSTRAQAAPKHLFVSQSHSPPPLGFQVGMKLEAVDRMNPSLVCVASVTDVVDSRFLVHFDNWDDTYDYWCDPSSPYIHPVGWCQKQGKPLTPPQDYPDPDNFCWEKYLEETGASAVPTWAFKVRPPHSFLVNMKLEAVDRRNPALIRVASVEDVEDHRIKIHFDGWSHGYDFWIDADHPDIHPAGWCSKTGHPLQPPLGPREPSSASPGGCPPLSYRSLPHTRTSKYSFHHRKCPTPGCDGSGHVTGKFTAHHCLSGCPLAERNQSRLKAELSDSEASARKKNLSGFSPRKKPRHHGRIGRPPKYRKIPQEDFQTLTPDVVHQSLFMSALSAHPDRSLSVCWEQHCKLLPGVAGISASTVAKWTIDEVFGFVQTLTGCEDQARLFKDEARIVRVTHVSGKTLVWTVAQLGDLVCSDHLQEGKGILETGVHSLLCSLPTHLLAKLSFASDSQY
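Displacement of a biotinylated histone H3(1-15) peptide monomethylated at Lys9 (75 nM) from L3MBTL1 (50 nM) was measured by AlphaScreen after a 30 min room-temperature compound incubation; cefsulodin titration served as intraplate control.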
G9a inh: blocks human histone lysine methyltransferase G9a; G9a H3K9 monomethylation, AlphaScreen, 2 h; Potency, µM (doses to about 102 µM), hits mostly inhibitors; 350,000 tested, 8.8% active; further: nearly all actives have a fitted effect of over 75% in size
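Readings reflect AlphaScreen signal from monomethyl-H3K9 antibody detection. HMT at 20 nM; substrate b-H3K9 500 nM; cofactor SAM 20 uM; 2 h RT reaction; compounds tested as titrations in qHTS with 15 min preincubation.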
Numbers stand for hits; . = inactive; ? = inconclusive; / = no result shown; [ ] = dose if it differs, or a comment. The call rests on the fitted dose curve; in most records, active means well fitted inhibition curve with a large enough effect; inconclusive means small, poorly fitted or top-dose-only effect; inactive means no such curve, though single readings can be large or run the other way.

SMILES	HP1b chromo inh	BAZ2B inh	JMJD2A Tudor inh	L3MBTL1 inh	G9a inh
COCc1cc(C)nc2c1C(=O)NC(c1ccc(F)cc1)N2Cc1ccccc1 (stereo unspecified)	.	.	.	/	14.1µM
CCc1ccc(N=C2NC(=O)/C(=C/c3cc(OC)c(O)c(OC)c3)S2)cc1	.	?	.	.	?
O=C1Nc2ccccc2N=C(c2ccccc2)C1Br (stereo unspecified)	.	?	?	.	/
Cc1nc2cc(N)ccc2n1-c1ccccc1	?	.	35.5µM	.	?
Cc1cc(C(=O)NNC(=O)c2c(-c3c(Cl)cccc3Cl)noc2C)no1	.	.	.	/	.
O=C(NC(=S)Nc1ccc(S(=O)(=O)Nc2nccs2)cc1)c1ccccc1F	?	?	?	/	10µM
Cc1cc(C)c(Nc2cc(S(=O)(=O)O)c(N)c3c2C(=O)c2ccccc2C3=O)c(C)c1	?	5.6µM	7.9µM	16µM	2.8µM
CCc1ccc2[nH]c(=O)c(C(c3nnnn3CCOC)N3CCN(c4ccc(F)cc4)CC3)cc2c1 (stereo unspecified)	.	?	.[11.4 µM]	/	?
COc1ccc(C(=O)COC(=O)C2CC3CCCC(C2)C3=O)cc1Br (stereo unspecified)	.	.	.	.	.[0.501 µM]
CC(=O)N1CCc2cc(Br)cc(S(=O)(=O)NCCc3cccc(C)c3)c21	.	.	.	/	.
O=C(Cc1ccccc1)Nc1nnc2n1CCS2	.	79µM	50µM	/	10µM
O=C(C1=C(Nc2ccccc2)c2ccccc2S(=O)(=O)N1)c1ccccc1	?	.	?	.	25µM
COc1cc2ccccc2cc1C(=O)NC(=S)Nc1cccc(C(=O)O)c1	.	79µM	.	.	?
CN[C@@H]1[C@H](O[C@H]2[C@H](O[C@H]3[C@H](O)[C@@H](O)[C@H](N=C(N)N)[C@@H](O)[C@@H]3N=C(N)N)O[C@@H](C)[C@]2(O)C=O)O[C@@H](CO)[C@H](O)[C@H]1O	/	/	/	/	18µM
NS(=O)(=O)c1ccc(N=Nc2c(=O)[nH]n3c(=O)c4c([nH]c23)CCCC4)cc1	.	28µM	.	.	/
COc1ccc(C2CC(=O)c3cc(-c4nc(-c5cccc([N+](=O)[O-])c5)cs4)c(=O)n(-c4cccc(C)c4)c3C2)cc1 (stereo unspecified)	.	.	.	/	16µM
CCCOc1ccc(/C(O)=C2\C(=O)C(=O)N(CCCN(C)C)C23C(=O)N(C)c2ccccc23)cc1 (stereo unspecified)	/	.	/	.	44.7µM
COc1ccc(Cn2ccnc2SCC(=O)Nc2ccccc2OC)cc1	.	?	?	/	44.7µM
COc1ccc(CN2CCc3c(c(=O)n4ncc(C(=O)N5CCN(c6ccccc6F)CC5)c4n3C)C2)cc1	.	.	.	/	.
COc1ccc2c(c1)-c1nc(/N=C/c3cccc(OC)c3O)sc1CC2	?	50µM	?	.	18µM
CCOC(=O)c1c(-c2ccccc2)csc1NC(=O)C(C)NCCCN1CCOCC1 (stereo unspecified)	?	39.8µM	50.1µM	.	11.2µM
CS/C(=C\[N+](=O)[O-])Nc1ccc(Cl)cc1	.	.	.	/	11µM
C/C=C1\COC(C(=O)NCc2cccc(OC)c2OC)(C(F)(F)F)C=C1C=C(C)C (stereo unspecified)	.	/	.	/	/
Cc1ccc(OCCSc2nc3ccccc3n2CC(=O)N2CCOCC2)cc1	.	?	.	/	.
O=C1C=C(c2ccc(-c3ccccc3)cc2)C[C@@H](c2ccc3c(c2)OCO3)C1	.	.	.	.	.[0.501 µM]
SMILES	HP1b chromo inh	BAZ2B inh	JMJD2A Tudor inh	L3MBTL1 inh	G9a inh
Cc1cccc(NC(=O)C(=O)N/N=C/c2ccncc2)c1	.	.	.	.	?
COC(=O)c1ccc(OCC2c3cc(OC)c(OC)cc3CCN2C(=O)c2ccc(OC)cc2)cc1 (stereo unspecified)	.	?	.	/	.
COc1ccc(-c2cc(=O)c3cc(OC)ccc3[nH]2)cc1	.	.	.	.	79µM
CCOc1ccccc1NC(=O)CC1Nc2ccccc2NC1=O (stereo unspecified)	.	.	.	.[11.4 µM]	14µM
CCN(CCCNC(=O)c1ccc(Sc2ccc(Cl)cc2)c(NC(C)=O)c1)c1cccc(C)c1	?	?	?	/	13µM
Cc1cc(C)n2[nH]c(=O)c(N=Nc3ccc(S(N)(=O)=O)cc3)c2n1	.	.	?	.	.
CCOc1ccc(CC(=O)OCN2C(=O)c3ccccc3C2=O)cc1	.	.	.	.	40µM
Cc1ccc(C)c(S(=O)(=O)NCC(c2ccco2)S(=O)(=O)c2ccc(F)cc2)c1 (stereo unspecified)	.	.	.	/	.
CCOc1ccc(C(=O)CN2CCN(S(=O)(=O)c3ccc(Br)cc3)CC2)cc1	.	.	.	.	32µM
CC(C)(C)C1CCC(=NNS(=O)(=O)c2ccc(Br)cc2)CC1 (stereo unspecified)	.	.	.	.	7.9µM
COc1cccc(Nc2ncccc2C(=O)NCc2ccccc2)c1	.	.	.	.	8.91µM
CN1CCCCc2c1nc1c(c2N)CCCC1	?	?	1.78µM	.	?
CN1CCN(Cc2nc3ccccc3c(=O)n2Cc2nc(-c3cccc([N+](=O)[O-])c3)cs2)CC1	?	39.8µM	?	/	25.1µM
COc1ccc(N(Cc2cc3cccc(C)c3[nH]c2=O)C(=O)c2cccc(Cl)c2)cc1	.	?	?	/	.
Cn1c(=O)n(C)c2cc([N+](=O)[O-])c(N3CCN(S(=O)(=O)c4ccccc4)CC3)cc21	.	?	?	.	?
N#CC(C#N)=C1C=CC=CN1/C(=C\c1ccco1)C(=O)c1ccccc1	.	.	.	?	18µM
C#CCOCCOCCOCCNc1nc(N2CCN(C(=O)[C@H](CCCCN)n3cc([C@@H](N)CO)nn3)CC2)nc(N2CCN(C(=O)[C@H](CCCCN)n3cc([C@@H](N)CC(C)C)nn3)CC2)n1	.	/	56µM	.	/
COc1ccc2cc(C(=O)/C=C/c3cc(OC)c(O)c(OC)c3)ccc2c1	?	?	?	/	50µM
Cc1cc(C)c2c(=O)c3c(oc2c1)C(=O)N(Cc1ccc(F)cc1)C3c1cccc(O)c1 (stereo unspecified)	.	.	.	/	.
O=C(Nc1cccc(-c2ccc(F)cc2)c1)C1CCCN(C(=O)c2cscn2)C1 (stereo unspecified)	.	.	.	/	.
CCOC(=O)Cc1csc(NC(=O)COc2ccc(N(C)S(=O)(=O)c3ccc(C)cc3)cc2)n1	.	.	.	/	.
S=C(Nc1ccc(-c2nc3ccccc3[nH]2)cc1)Nc1cccnc1	.	.	.	/	45µM
CCc1ccc(NC(=O)Cn2c(-c3cncs3)nc3ccccc32)cc1	.	?	?	/	.
CCCCC(=O)N1C/C=C\C(c2ccc(OC)cc2)N(Cc2ccc(F)cc2)C(=O)C1C (stereo unspecified)	.	/	.	/	/
COc1cc(C(=O)NCCNC(=O)c2cc(OC)c(C)c(OC)c2)cc(OC)c1C	.	.	.	/	32µM
SMILES	HP1b chromo inh	BAZ2B inh	JMJD2A Tudor inh	L3MBTL1 inh	G9a inh
Cc1ccc(NC(=O)CCNC(=O)Nc2ccccc2)cc1S(=O)(=O)N(C)C	.	.	.	.	.[2.33 µM]
COc1cc(F)c(S(=O)(=O)N2CCN(S(=O)(=O)c3cccc(N)c3)CC2)c(F)c1	/	/	.	/	/
O=C(CSc1nnc(CNC(=O)c2ccco2)o1)Nc1ccccc1F	.	.	.	/	25.1µM
Cc1ccccc1Sc1ncccc1[N+](=O)[O-]	.	/	?	/	/
COc1ccc(NC(=O)CC2C(=O)N(c3ccc(F)cc3)C(=O)N2Cc2ccc3c(c2)OCO3)cc1 (stereo unspecified)	.	.	.	/	.
OCCCn1c(-c2ccccc2)n[nH]c1=S	.	.	28µM	.	7.9µM
N#Cc1c2ccc(O)cc2n2ccccc12	.	.	.	.	4µM
COc1cc2[nH]c(=S)nc(NCCC(C)C)c2cc1OC	.	?	25µM	.	18µM
COc1ccc(/C(O)=C2\C(=O)C(=O)N(CCN(C)C)C2c2cc(OC)c(OC)c(OC)c2)c(C)c1 (stereo unspecified)	.	79.4µM	.	/	?

Source: PubChem BioAssay
